TbPYK inhibitor = inhibitors of Trypanosoma brucei pyruvate kinase | TbPYK enzyme, Kinase-Glo Plus ATP luminescence, 45 min | Potency, µM (titrated, usually from 76.8 µM), for inactives: at the highest dose activity, negative = inhibition, most hits filed as inhibitors | 410,000 tested, 0.12% active | Q57TT1 | AID 624173; further: potency means the concentration at half of the fitted maximal effect; nearly all actives have a fitted effect of over 50% in size
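Quantitative HTS: titrated library compounds versus trypanosomal pyruvate kinase in TEA buffer (pH 7.2) containing KCl, MgCl2, BSA and Tween-20. Reactions were initiated with ADP, 130 uM final. Kinase-Glo Plus luminescence was read after 45 min at RT.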
Sm TGR block = blocks Schistosoma mansoni thioredoxin glutathione reductase | purified TGR, DTNB reduction, TNB absorbance 405 nm | 360,000 tested, 3% active | Potency, µM (series often up to 114 µM), without a hit: at the top dose activity change, negative = inhibition, hits mostly inhibitors | AID 485364 | Q962Y6; further: potency means the concentration at half of the fitted maximal effect; nearly all actives have a fitted effect of over 60% in size
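TGR 20 nM + NADPH 100 uM (dispensed conc.), cpd preinc 15 min RT; start with NADPH (500 uM addition) then DTNB (15 mM addition). Kinetic TNB absorbance, 405 nm filter. Four-parameter Hill fit across titration.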
Giardia FBPA inh = inhibitors of Giardia lamblia fructose-1,6-bisphosphate aldolase; A8B2U2; purified Giardia FBPA; Potency, µM (doses to about 59.6 µM), without a hit: at the top dose activity, negative = inhibition, usual class: inhibitors; 290,000 tested, 0.71% active; further: potency means the concentration at half of the fitted maximal effect; nearly all actives have a fitted effect of over 55% in size
Target sequence (A8B2U2 whole entry, looked up): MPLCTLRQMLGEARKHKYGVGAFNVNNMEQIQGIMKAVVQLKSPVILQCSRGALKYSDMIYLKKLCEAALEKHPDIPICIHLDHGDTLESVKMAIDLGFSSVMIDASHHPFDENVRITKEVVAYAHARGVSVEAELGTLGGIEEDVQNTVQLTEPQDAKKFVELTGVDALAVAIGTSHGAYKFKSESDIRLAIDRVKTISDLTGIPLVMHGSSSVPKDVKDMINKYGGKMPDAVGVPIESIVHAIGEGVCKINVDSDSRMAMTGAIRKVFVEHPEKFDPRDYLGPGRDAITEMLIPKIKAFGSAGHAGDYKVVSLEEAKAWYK
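Giardia FBPA (40 nM reagent) was preincubated 10 min at RT with compound (up to 57.5 uM final), then substrate plus GAPDH/TPI/NAD/arsenate coupling system with diaphorase/resazurin was added; resorufin fluorescence (525/598 nm) was read after 20 min.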
FMDV antiviral = antivirals against foot and mouth disease virus; AID 1159524; FMDV antiviral cell-based qHTS; Potency, µM (titrated, usually from 57.9 µM), inactives show at the top dose activity change, negative = inhibition, usual class: inhibitors; 410,000 tested, 1.2% active; calls by dose curve; tested in HEK293T cells; further: read-out not given here; potency means the concentration at half of the fitted maximal effect; nearly all actives have a fitted effect of over 45% in size
RE007 growth inh = less growth of the S. pombe RE007 Vpr strain; S. pombe RE007 Vpr strain, BacTiter-Glo ATP luminescence, 24 h; 360,000 tested, 0.21% active; AID 651644; Potency, µM (series often up to 92.2 µM), inactives show at the highest dose activity change, negative = less growth, usual class: inhibitors; active means well fitted falling curve with a large enough effect; inconclusive means small, poorly fitted or top-dose-only effect; inactive means no such curve, though single readings can be large or run the other way; further: potency means the concentration at half of the fitted maximal effect; nearly all actives have a fitted effect of over 50% in size
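Fission yeast strain RE007, carrying one chromosomally integrated HIV-1 vpr copy, was seeded at OD 0.01 in PMG+AL medium with 23 nL pinned compound. After 24 h at 30 °C and 99% humidity, viability was read by BacTiter-Glo luminescence.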
HCMV antiviral = inhibitors of human cytomegalovirus; activity change, negative = inhibition, % at 57.5 µM; 410,000 tested, 4.5% active; HFF cells, HCMV-luciferase reporter, 72 h; stronger effect = lower value; in the data active means activity change below about -60%; inconclusive means no clear call, values can overlap the other calls; inactive means above about -39%
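Human foreskin fibroblasts infected with luciferase-reporter HCMV at MOI 1 PFU/cell, compounds at two doses. Luciferase measured 72 h post infection; normalized to buffer-only basal and Salinomycin (10uM) controls.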
* = called active by the depositor; u = inconclusive; x = no result given; [ ] = remark or other dose. Compounds with a hit are over-represented: about 7.7% of the library has one in this group of screens. Unless noted, the call rests on the fitted dose curve; in most records, active means well fitted curve in the direction sought with a large enough effect; inconclusive means small, poorly fitted or top-dose-only effect, or another doubt; inactive means no such curve, though single readings can be large; an effect the other way counts as inactive or inconclusive. On the % scale 0 is the no-effect control and ±100 the full control effect.

SMILES	TbPYK inhibitor	Sm TGR block	Giardia FBPA inh	FMDV antiviral	RE007 growth inh	HCMV antiviral
Cc1ccccc1CSc1cn(CC(=O)N2CCCC2)c2ccccc12	2.0%	26.0%	x	17.9%	x	39.2
O=C(NC1CCCCC1)c1cc2c(cc1Cl)N1CCCCCC1=NS2(=O)=O	-1.1%	-0.7%	x	8.1%	2.9%	-96.8*
Cc1nc(-c2ccccn2)nc(N2CCOCC2)c1Cl	8.0%	3.3%	-8.0%	-21.7%	-1.7%	-10.9
Cc1nnc(N2CCC(C(=O)NCc3cccc(Cl)c3)CC2)c2nn(-c3ccccc3)c(C)c12	4.5%	-0.2%	x	-23.0%	x	-103.2*
CCCN1CCN(CCCNC(=O)c2ccc3c(c2)sc2nc(-c4ccc(OC)cc4)cn23)CC1	4.9%	-2.6%	x	13.0%	x	x
N=c1nc(N)nc2n1NC(c1ccc(F)cc1)=CS2	-25.2%	6.2%	4.2%	27.6%	2.9%	-87.7*
CC1CN=C(Nc2ccc(F)cc2)S1 (configuration not stated)	-7.0%	-5.2%	8.9%	-0.1%	-1.3%	u
C[N+]1(C)[C@@H]2CC[C@H]1CC(OC(=O)[C@@H](CO)c1ccccc1)C2 (some centres not stated)	-20.3%	8.91µM*	-12.1%	-8.2%	x	-24.4
CCOc1ccc(C(=O)N(Cc2cc(OC)c(OC)c(OC)c2)c2ccccn2)cc1	0.6%	5.0%	x	u	x	-0.8
CCN(CC)C(=O)C1CCN(S(=O)(=O)c2ccc3oc4ccccc4c3c2)CC1	-5.0%	-14.6%	2.2%	x	9.0%	-69.8*
CCCOc1ccc(CNC(=O)C(C)n2nc(C)n3c(cc4occc43)c2=O)cc1 (configuration not stated)	-5.9%	-13.2%	x	-17.5%	x	-33.6
CC(C)(C)c1cc[n+](/C(C(=S)NC2CC2)=C(/[O-])c2ccc(Cl)s2)cc1	-2.5%	-20.9%	6.29µM*	34.9%	-3.7%	-6.6
CCn1nc(C)c(/C=N/NC(=S)Nc2ccc(Cl)cc2Cl)c1C	-5.6%	0.1%	-3.5%	10.2%	-9.0%	-103.2*
Oc1ccc2ccccc2c1CN1CCCCC1	3.1%	x	x	7.0%	-25.5%	-18.2
COc1cccc(N=Nc2ccc3ccccc3c2O)c1	-18.5%	-0.9%	u	-58.6%	-6.9%	34.2
CO[C@H]1COC(=O)[C@H](C)NC(=O)[C@@H](C)COC(=O)C/C=C\[C@@H]1C	x	x	1.7%[12.9 µM]	x	x	x
COCCN(C(=O)CSc1n[nH]c(-c2ccc(OC)cc2)n1)c1c(N)n(Cc2ccccc2)c(=O)[nH]c1=O	2.3%	1.4%	x	-15.2%	2.9%	-12.9
CCCN1C(C(=O)c2ccccc2)=C(OC(=O)COc2ccccc2)c2ccccc2S1(=O)=O	-2.0%	11.2µM*	x	-3.5%	x	-88.5*
CC(=O)O[C@@H]1C(=O)O[C@H]2[C@@H]1OC(=O)[C@@H]2OC(C)=O	1.2%	x	x	x	x	x
Cc1ccc(N(CC(=O)NCCc2ccccc2)S(=O)(=O)c2c(C)noc2C)cc1	-6.2%	-4.4%	4.3%	x	1.5%	-9.4
COc1cc(NC(=O)C(Cc2ccccc2)NS(=O)(=O)c2cccc3nsnc23)cc(OC)c1 (configuration not stated)	-1.3%	0.2%	x	1.5%	x	u
O=C(c1ccco1)N1CCN(c2nc(C3CC3)nc3c2nnn3Cc2ccccc2Cl)CC1	-0.5%	1.1%	4.3%	35.5µM*	6.3%	-36.3
CN(C)c1ccc(/C=C/c2nc3ccccc3c(=O)[nH]2)cc1	-27.1%	5.5%	7.8%	10µM*	x	25.2
O=C(Cn1ncc2c3ccccc3n(Cc3ccccc3)c2c1=O)NCCCN1CCCCC1	-0.1%	8.6%	x	-16.8%	x	-29.7
CCNC(=S)NNC(=O)c1cc(-c2ccc(OCC)cc2)nc2ccccc12	-17.3%	9.5%	-14.9%	12.6µM*	u	149.9
SMILES	TbPYK inhibitor	Sm TGR block	Giardia FBPA inh	FMDV antiviral	RE007 growth inh	HCMV antiviral
Cc1csc(=O)n1CC(=O)OCc1nnc(-c2ccc([N+](=O)[O-])cc2)o1	-3.7%	1.7%	x	-8.1%	-5.2%	0.0
O=C(Oc1c(Cl)cc(Cl)c2cccnc12)c1ccco1	0.4%	-32.4%	-0.1%	u	u	-101.7*
c1coc(Cn2c(SCc3nc4ccccc4[nH]3)nnc2-c2cnccn2)c1	-16.3%	u	-11.9%	u	-4.5%	-36.0
NC(=S)Nc1ccc(Cl)c(Cl)c1	-8.0%	10.8%	-4.0%	6.8%	11.8%	-60.1*
CCOC(=O)c1ccccc1NC(=O)CSc1nc2cn(CC)nc2c(=O)n1Cc1ccc(Cl)cc1	1.1%	1.5%	x	-21.8%	x	0.4
Cc1cc(NC(=O)CSc2nc3ccccc3[nH]2)no1	1.7%	-0.1%	11.3%	12.2%	5.2%	0.2
Cc1ccc(-c2nn(-c3ccccc3)cc2CO)o1	-1.9%	44.7µM*	1.6%	49.2%	u	10.3
C[C@H](CO)N1C[C@H](C)[C@H](CN(C)S(=O)(=O)c2ccc(Cl)cc2)OCc2ccccc2-c2c(n(C)c3ccccc23)C1=O	-14.4%	x	x	-14.9%	12.5%	-67.9*
O=C(c1ccco1)N1CCN(C(c2cccs2)c2nnnn2C2CCCC2)CC1 (configuration not stated)	-1.6%	-34.6%	0.1%	17.8%	38.1%	-100.7*
CC(=O)/C(=C\N(C)C)Sc1ccc(Cl)cc1	0.2%	u	1.4%	-12.5%	1.7%	3.8
O=C1c2sc3nc4c(c(=O)n3c2C(=O)N1c1ccccc1)CCC4	-12.4%	17.8µM*	-0.1%	u	-17.1%	u
COc1ccc(OC)c(Nc2nc(=O)c3cccnc3s2)c1	35.5µM*	x	u	17.7%	-2.7%	x
CC(c1nc2ccccc2n1Cc1ccccc1)N1CCCCC1 (configuration not stated)	8.5%	-5.4%	6.3%	u	u	-66.8*
Cc1ccccc1OCc1nc2ccccc2c(=O)n1/N=C/c1c[nH]c2ccccc12	13.7%	6.1%	-6.8%	-29.9%	-1.7%	17.1
CC(=O)CCN1CCSCCS1(=O)=O	x	x	x	x	x	4.2
CCOC(=O)C(C)Sc1nnc2ccc3ccccc3n12 (configuration not stated)	3.6%	-3.5%	x	36.7%	x	-86.0*
CC(NC(=S)Nc1ccc(OC(F)F)c(Cl)c1)C(C)(C)C (configuration not stated)	5.7%	-2.1%	-5.7%	-2.7%	-1.8%	u
C=Cc1ccc(CSc2nc(-c3ccccc3C)nc3c2Cc2c(CO)cnc(C)c2O3)cc1	6.6%	1.4%	x	u	x	20.1
CCCC(=O)Nc1ccc(C=C(C(C)=O)C(C)=O)cc1	-6.7%	u	0.8%	22.4µM*	17.4%	43.8
O=C(NCc1ccccn1)c1cc(-c2ccc(-c3ccccc3)cc2)nc2ccccc12	-19.0%	-7.5%	-0.5%	17.2%	7.8%	-94.5*

Compound activity: PubChem BioAssay, National Center for Advancing Translational Sciences (NCATS)
